From PubChem BioAssay (NCATS)
Results filed as inconclusive are left out. Unmarked numbers belong to inactive results. Calls of active or inactive are those of the source. The call rests on the fitted dose curve; in most records, active means well fitted inhibition curve with a large enough effect; inconclusive means small, poorly fitted or top-dose-only effect; inactive means no such curve, though single readings can be large or run the other way.

Test: Primary fluorescence-based thiol-reactive (MSTI) qHTS assay for identification of artifact compounds. (AID 1845221); further: nearly all actives have a fitted effect of over 65% in size;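 on activity change, negative = thiol reactive: thiol-reactive compounds lower the probe fluorescence signal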
Details: MSTI thiol-reactivity probe, 1 h; series mostly up to 53.8 µM; activity change, negative = thiol reactive: at the top concentration
Summary of the method: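 MSTI probe at 4 uM final in 2% DMSO/PBS pH 7.4; compounds, 1 h at room temperature in dark. Fluorescence Ex/Em 525/598 nm, normalised to Acetyl-MSTI and MSTI, fitted to 4-parameter Hill.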
Potency means the concentration at half of the fitted maximal effect.

Row | SMILES | Potency | activity change, negative = thiol reactive
1 | CCC(C)/C=C(C)/C=C/C1=CC2=C(Cl)C(=O)C(C)(OC(C)=O)C(=O)C2=CO1 (stereo unspecified) | 1310 nM (active) | 
2 | COC1CC(O[C@H]2CC[C@]3(C)C4CC[C@]5(C)[C@@H](C6=CC(=O)OC6)[C@@H](OC(C)=O)C[C@]5(O)C4CC[C@@H]3C2)OC(C)C1O (stereo partly specified) |  | 37.8% [at 25.6 µM]
3 | C[C@H]1O[C@@H](O[C@H]2CC[C@]3(C=O)C4CC[C@]5(C)[C@@H](C6=CC(=O)OC6)CC[C@]5(O)[C@@H]4CC[C@]3(O)C2)C[C@@H](O)[C@@H]1O (stereo partly specified) |  | 57.3% [at 25.6 µM]
4 | CC1=CC2OC3[C@H](O)C[C@@](C)([C@]34CO4)[C@@]2(CO)[C@H](O)C1=O (stereo partly specified) |  | -9.84%
5 | C=C1[C@@H](C)[C@H]2[C@H](Cc3ccccc3)NC(=O)[C@]23OC(=O)/C=C/C(=O)CCC[C@@H](C)C/C=C/[C@H]3[C@@H]1O |  | 59.5%
6 | COC1CC(O[C@H]2CC[C@@]3(C)C(CCC4C3CC[C@]3(C)[C@@H](C5=CC(=O)OC5)CC[C@]43O)C2)OC(C)C1O (stereo partly specified) |  | 52.8% [at 25.6 µM]
7 | CC(C)(C)[C@]1(O)C[C@@H]2OC(=O)C[C@@]23C(=O)O[C@@H]2OC(=O)[C@@H](O)[C@]213 |  | -8.85%
8 | C[C@H]1C/C=C/[C@H]2[C@@H]3O[C@]3(C)[C@@H](C)[C@H]3[C@H](Cc4ccccc4)NC(=O)[C@]32OC(=O)O/C=C/[C@@](C)(O)C1=O |  | 11.1% [at 25.6 µM]
9 | CNC(=O)c1cc(C#N)cc(C)c1NC(=O)c1cc(Br)nn1-c1ncccc1Cl |  | 72.4%
10 | OCc1nnc2n1-c1ccc(Cl)cc1C(c1ccccc1Cl)=NC2 |  | 43.6%
11 | CN[C@@H]1C[C@H]2O[C@@](C)([C@@H]1OC)n1c3ccccc3c3c4c(c5c6ccccc6n2c5c31)C(=O)NC4 |  | 49.5%
